# PubChem BioAssay AID623957 (NMMLSC, 2012)
# Activity calls are given as the source filed them.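 How the source made its calls: active means compounds whose fitted half-maximal concentration for lowering the signal is under 100 µM; inactive means the rest.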
# Test: compound effect on K562 vector-control line – cell-based, flow cytometry, cherry pick set 1, counter-screen for ABCB6 inhibitor project, dose response (AID 623957)
structure (smiles),measurement,value
C[N+](C)(C)CC1CCCC(C[N+](C)(C)C)C1=O (stereo unspecified),outcome,inactive
